High-throughput results (PubChem BioAssay)
TDP1 cell noCPT – qHTS for Inhibitors of human tyrosyl-DNA phosphodiesterase 1 (TDP1): qHTS in cells in absence of CPT. DT40 Tdp1-/- hTDP1 cells, no CPT, ATP luminescence, 48 h. Potency, µM (series often up to 46.2 µM), for inactives: top-dose activity change, negative = growth inhibition, most hits filed as inhibitors. actives 15% (n = 420,000). AID 686978, 2013; also: potency is read from the fitted curve at half-maximal effect; % is scaled to controls: 0 for no effect and ±100 for the full control effect; nearly all actives have a fitted effect of over 55% in size
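Chicken DT40 Tdp1-/- cells complemented with human TDP1, screened without camptothecin (DMSO vehicle only), 400 cells/well. Compounds pin-transferred, cells incubated at 37 °C for at least 48 hr. Growth read as ATP-dependent luminescence (CellTiter-Glo, 30 min at RT).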
DRD3 antagonist – antagonists of human D3 dopamine receptor; D3R cells, DiscoveRx beta-arrestin luminescence, antagonist mode; hits give low values; max response, negative = inhibition, %; P35462; actives 2.5% (n = 360,000); AID 652054; in the data active = max response below about -50%; inconclusive = no clear call, values can overlap the other calls; also: % is scaled to controls: 0 for no effect and ±100 for the full control effect
Target sequence (P35462 whole entry, looked up): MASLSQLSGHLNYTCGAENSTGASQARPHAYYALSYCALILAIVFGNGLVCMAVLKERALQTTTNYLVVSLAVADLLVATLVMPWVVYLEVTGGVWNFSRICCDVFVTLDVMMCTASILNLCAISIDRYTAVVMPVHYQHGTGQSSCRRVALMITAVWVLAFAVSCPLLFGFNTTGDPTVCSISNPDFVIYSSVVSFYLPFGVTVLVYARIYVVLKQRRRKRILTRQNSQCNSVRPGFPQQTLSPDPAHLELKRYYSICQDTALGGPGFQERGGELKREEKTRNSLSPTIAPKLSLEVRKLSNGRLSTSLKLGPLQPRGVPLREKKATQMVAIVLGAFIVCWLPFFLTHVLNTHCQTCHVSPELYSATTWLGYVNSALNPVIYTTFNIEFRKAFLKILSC
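Cells expressing the human receptor were seeded at 1500 cells/well, incubated overnight at 37 degrees C in 5% CO2, then exposed to library compounds with dopamine controls for 90 minutes at 37 degrees C before luminescent detection.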
IL1B secr inh – inflammasome signaling inhibition, IL-1 beta readout | THP-1 LPS/ATP IL-1B secretion, AlphaLISA, 16 h; hits give low values | activity change, % at 57.5 µM | actives 4.7% (n = 360,000); in the data active = activity change below about -50%; inconclusive = mostly about -30% to -49%; also: % is scaled to controls: 0 for no effect and ±100 for the full control effect
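Secreted IL-1B measured by AlphaLISA bead assay after 16 h compound exposure of THP-1 cells; compounds (final up to 57.5 uM) added 1 h before LPS (250 ng/mL) and ATP (1.25 mM) stimulation; lower signal means less secretion.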
ClpP mod – qHTS Assay for Activators of ClpP. purified B. subtilis ClpP, FRET peptide cleavage, 20 min. Potency, µM (highest dose often 57.5 µM), without a hit: at the top dose activity change, negative = active. actives 1.9% (n = 340,000); active = well fitted falling curve with a large enough effect; inconclusive = small, poorly fitted or top-dose-only effect; inactive = no such curve, though single readings can be large or run the other way; also: potency is read from the fitted curve at half-maximal effect; the source files actives as falling curves though it sought activators and does not explain the sign; nearly all actives have a fitted effect of over 65% in size
Target sequence (P80244 whole entry, looked up): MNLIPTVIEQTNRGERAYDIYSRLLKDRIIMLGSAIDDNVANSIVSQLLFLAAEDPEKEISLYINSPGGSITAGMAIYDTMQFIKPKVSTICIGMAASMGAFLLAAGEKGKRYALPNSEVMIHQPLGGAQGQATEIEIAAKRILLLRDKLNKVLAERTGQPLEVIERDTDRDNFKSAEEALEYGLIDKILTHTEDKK
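FRET quenching reversal measured ClpP activation: 10 microg/mL B. subtilis ClpP at pH 8 with the FRET-FV decapeptide, read at 430 nm after 320 nm excitation. The 20-min minus 0-min signal was scaled between DMSO/no-enzyme wells and ADEP (5.8 microM final).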
DRD3 agonist – activates the human D3 dopamine receptor | P35462 | actives 0.58% (n = 410,000) | max activation, % | D3R DiscoveRx beta-arrestin cells, luminescence, 90 min; in the data active = max activation above about 30%; also: 0% is about no effect
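Cells at 1500/well, incubated overnight, then treated with pinned compounds (dopamine as control) for 90 min at 37 degrees C. DiscoveRx reagent added for 30 - 60 minutes at room temperature; luminescence read.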
TDP1 cell CPT – DT40-hTDP1 cell growth loss with CPT; chicken DT40 Tdp1-/-;hTDP1 cells + 20 nM CPT, ATP luminescence, 48 h; Potency, µM (top dose mostly 46.2 µM), for inactives: top-dose activity change, negative = growth inhibition, most hits filed as inhibitors; actives 12% (n = 420,000); AID 686979; also: potency is read from the fitted curve at half-maximal effect; % is scaled to controls: 0 for no effect and ±100 for the full control effect; nearly all actives have a fitted effect of over 55% in size
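Chicken DT40 Tdp1-/- cells complemented with human TDP1, 400 cells/well, exposed to compounds plus 20 nM camptothecin for at least 48 h at 37 C; viability read as ATP content by CellTiter-Glo luminescence.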
Starred values were filed as active, the others as inactive; i = inactive; u = inconclusive; x = not tested or not shown; [ ] = remark or other dose. This is a sample that favours compounds with a hit; in the whole collection about 21% have one here. Unless noted, calls follow the shape of the dose curve; as a rule, active = well fitted inhibition curve with a large enough effect; inconclusive = small, poorly fitted or top-dose-only effect; inactive = flat fitted curve, though single readings scatter.

SMILES	TDP1 cell noCPT	DRD3 antagonist	IL1B secr inh	ClpP mod	DRD3 agonist	TDP1 cell CPT
COc1ccc(C(=O)Nc2cc3c4c(c2)CC(=O)N4CCC3)c(OC)c1	u	25	15	1%	8	u
COc1ccc2c(c1)CCc1cc(C(=O)N3CCN(c4ccc(N5CCOCC5)nn4)CC3)sc1-2	u	0	-11	4%	-2	21µM*
Cc1cc(C)nc(/N=c2/ssnc2Cl)c1	9.2µM*	0	-101*	-1%	2	7.3µM*
CCc1ccc(-n2nc(C)c3c(C(=O)Nc4cc(C)ccc4C)cc(C)nc32)cc1	u	x	x	5%	19	u
N#CC1=C(SCC(=O)c2ccccc2)NC2=C(C(=O)CCC2)C1c1ccco1 (centres undefined)	2.6µM*	u	-97*	-3%	-13	2.9µM*
CC12CCC(C(=O)N3CCN(C(c4ccccc4)c4ccccc4)CC3)(OC1=O)C2(C)C (centres undefined)	18µM*	-30	1	-3%	-15	u
NC(=O)C1CCN(CCC(=O)Nc2ccc3c(c2)CCC3)CC1	-10%	-18	0	1%	-2	1%
c1ccc2sc(SCSc3nc4ccccc4s3)nc2c1	u	-5	22	-1%	5	u
O=C(NCCC1=CCCCC1)c1ccc2c(c1)N(Cc1ccc(Cl)cc1)C(=O)c1ccccc1S2=O (centres undefined)	u	x	x	-2%	0	u
CCCCN1C(Nc2ccccc2)=NC[C@@H]1Cc1ccccc1	u	0	-15	2%	-41	23µM*
Cc1ccc(OCCC(=O)OCC(=O)NC(=O)NC2CCCC2)cc1	u	-10	-10	1%	-11	u
CCOc1cccc(C2C(C(=O)c3ccc(C)o3)=C(O)C(=O)N2CCCn2ccnc2)c1 (centres undefined)	-17%	3	13	x	6	5%
O=C(OCCN1CCOCC1)c1ccc(Cl)cc1Cl	14%	-22	11	-1%	-2	0%
CCCCn1c(SCC(=O)c2ccc3c(c2)OCCO3)nnc1-c1ccoc1C	u	-9	-96*	-28%	-7	u
Cc1ccc(OCc2cc(C(=O)N3CCC(c4ccccc4Cl)C3)no2)cc1C (centres undefined)	18%	-13	13	0%	11	u
O=C(CCl)N1CCN(S(=O)(=O)c2ccc3ccccc3c2)CC1	5.8µM*	2	-99*	x	24	3.3µM*
CCCNC(=O)C1(C)CCCN(C(=O)c2cc(F)ccc2C)C1 (centres undefined)	2%	0	0	1%	-6	-7%
CC(=O)c1cccc(NC(=O)c2ccc(N(Cc3ccc(C)cc3)S(C)(=O)=O)cc2)c1	u	17	-30	-2%	1	16µM*
CCOc1ccccc1NC(=O)CSc1nc2c(c(=O)n1C)SC(C)C2 (centres undefined)	u	5	-14	3%	1	u
O=C(c1coc(=O)c(Br)c1)N1CCC(C(O)(c2ccccc2)c2ccccc2)CC1	1.8µM*	3	-17	u	0	0.65µM*
CC(C)Oc1ccc(/C=N/NC(=O)C2CCCN2S(=O)(=O)c2ccc(Cl)cc2)cc1 (centres undefined)	21µM*	0	-1	85%	6	u
COc1ccc2nc(N(Cc3cccnc3)C(=O)c3ccc(Cl)cc3)sc2c1	-21%	x	x	29%	60*	-1%
COc1ccc(OC)c(S(=O)(=O)NCCc2csc3nc(-c4ccccc4)nn23)c1	u	x	x	0%	2	-27%
CC(C)(CN1CCCC1)NS(=O)(=O)c1ccccc1	10%	-24	0	-1%	-11	-2%
Cc1ccc2c(=O)cc(C(=O)N(Cc3ccc(N(C)C)cc3)C3CCS(=O)(=O)C3)oc2c1 (centres undefined)	u	x	x	-5%	-4	-21%
SMILES	TDP1 cell noCPT	DRD3 antagonist	IL1B secr inh	ClpP mod	DRD3 agonist	TDP1 cell CPT
CC1C(=O)N2CCCc3cc(S(=O)(=O)Nc4ccc(Br)cc4F)cc1c32 (centres undefined)	-39%	x	x	0%	16	u
COc1cc(CC(=O)Nc2cc(S(=O)(=O)N3CCOCC3)ccc2N2CCCC2)cc(OC)c1OC	-4%	8	-8	-4%	-5	-21%
C=CCOC(=O)/C(=C/c1cccc2ccccc12)NC(=O)c1ccccc1	23µM*	0	-10	-1%	1	29µM*
Cc1ccc(CNC(=O)c2cc(-c3ccc(C)cc3)nc3n[nH]c(-c4cccc([N+](=O)[O-])c4)c23)cc1	u	x	x	1%	-6	12µM*
COc1cc(C(c2c(C)[nH][nH]c2=O)c2c(C)[nH][nH]c2=O)ccc1OC(C)C	-23%	4	-70*	5%	0	12%
CCOC(=O)COc1cccc2c(=O)n(CC(=O)N3CCCCC3)ccc12	13%	25	25	-25%	0	-3%
CCc1ccc(NC(=O)CCC(=O)Nc2nnc(C(F)(F)F)s2)cc1	0%	-3	12	1%	5	-19%
CCN(CC)CCCNC(=O)c1cn(CC)c2ccc(S(=O)(=O)N(C)C3CCCCC3)cc2c1=O	6%	-5	u	-6%	-5	-1%
O=C(/C=C/c1ccc(F)cc1)NC(=S)Nc1ccccc1O	18µM*	-26	u	x	-5	u
COc1ccc(S(=O)(=O)c2cnc3ccc(Cl)cc3c2N2CCCCC2C)cc1 (centres undefined)	23µM*	x	x	0%	-16	16µM*
CCc1ccc(S(=O)(=O)N/N=C\c2cn(CC(N)=O)c3ccccc23)cc1	-16%	-1	i	1%	-6	-14%
CCOc1ccc(NC(=O)c2ccc3c(SCC(=O)O)c4c(nc3c2)CCC4)cc1	11%	x	x	0%	-11	15%
CCOC(=O)CC(NC(=O)CCc1c(C)nc2c(c(C)nn2-c2ccc(C)c(C)c2)c1C)c1ccc(C)cc1 (centres undefined)	u	x	x	-22%	4	-1%
CCC(=O)N1CCc2cc(OC)c(OC)cc2C1COc1ccc(F)cc1 (centres undefined)	u	9	u	0%	3	-10%
Cc1ccc(NC(=O)COC(=O)C2COc3ccccc3O2)cc1 (centres undefined)	21%	11	40	0%	-1	-2%
CCOc1ccc(NC(=O)c2sc(N3CCOCC3)nc2-c2ccccc2)cc1	23µM*	40	-9	-10%	4	u
CC1(c2nnnn2-c2ccc3c(c2)OCCO3)CCC(=O)N1C1CC1 (centres undefined)	-16%	0	28	-4%	0	9%
Cc1cc(C)nc(Nc2nc(C(N)Cc3ccc(F)cc3)cs2)n1 (centres undefined)	21µM*	0	-8	5%	6	15µM*
